{"source": "PubChem BioAssay AID1159580", "about": "(chemical genetic matrix, 2015)", "assay": "chemical genetic growth profiling, strain panel (AID 1159580);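 further: tested at 20 µM; growth read once vehicle control cultures reached saturation at 30 °C; 1 = growth at the plate median or of vehicle wells; lower values mean less growth of the strain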", "conditions": "growth OD", "note": "Among all 5,500 compounds or so, about 2,000 (36%) were called active. Another 18% or so got no clear call; they are omitted. This is one part of the list. A number with no mark means an inactive call. No stated cut-off is given here; in the data, active means normalized growth mostly below about 0.91 (no sharp cut-off); inconclusive means no clear call, values can overlap the other calls; inactive means mostly above about 0.92."}
{"molecule": "O=C(O)CCC(=O)c1ccc(-c2ccccc2)cc1", "values": [{"measurement": "normalized growth", "setting": "S. cerevisiae deletion strains, locus YKL009W, strain mrt4, active compounds read low", "value": "0.799 (active)"}, {"measurement": "normalized growth", "setting": "S. cerevisiae deletion strains, locus YKL068W, active compounds read low", "value": 1}, {"measurement": "normalized growth", "setting": "S. cerevisiae deletion strains, locus YKL085W, strain MDH1 (second series), active compounds read low", "value": 0.939}, {"measurement": "normalized growth", "setting": "S. cerevisiae deletion strains, locus YKL085W, strain MDH1, active compounds read low", "value": 0.939}, {"measurement": "normalized growth", "setting": "S. cerevisiae deletion strains, locus YKL160W, strain elf1, active compounds read low", "value": 0.961}, {"measurement": "normalized growth", "setting": "S. cerevisiae deletion strains, locus YKL190W, strain CNB1, active compounds read low", "value": 0.996}, {"measurement": "normalized growth", "setting": "S. cerevisiae deletion strains, locus YKR001C, strain vps1, active compounds read low", "value": 0.92}, {"measurement": "normalized growth", "setting": "S. cerevisiae deletion strains, locus YKR026C, strain gcn3, active compounds read low", "value": 0.944}, {"measurement": "normalized growth", "setting": "S. cerevisiae deletion strains, locus YKR091W, strain srl3, active compounds read low", "value": 0.979}, {"measurement": "normalized growth", "setting": "S. cerevisiae deletion strains, locus YLL001W, strain dnm1, active compounds read low", "value": 0.947}, {"measurement": "normalized growth", "setting": "S. cerevisiae deletion strains, locus YLL026W, active compounds read low", "value": 0.989}, {"measurement": "normalized growth", "setting": "S. cerevisiae deletion strains, locus YLL041C, strain sdh2, active compounds read low", "value": 0.979}, {"measurement": "normalized growth", "setting": "S. cerevisiae deletion strains, locus YLR027C, strain aat2, active compounds read low", "value": 0.978}, {"measurement": "normalized growth", "setting": "S. cerevisiae deletion strains, locus YLR039C, strain RIC1, active compounds read low", "value": 0.855}, {"measurement": "normalized growth", "setting": "S. cerevisiae deletion strains, locus YLR058C, strain SHM2, active compounds read low", "value": 0.978}, {"measurement": "normalized growth", "setting": "S. cerevisiae deletion strains, locus YLR102C, strain apc9, active compounds read low", "value": 0.981}, {"measurement": "normalized growth", "setting": "S. cerevisiae deletion strains, locus YLR113W, strain HOG1, active compounds read low", "value": 0.865}, {"measurement": "normalized growth", "setting": "S. cerevisiae deletion strains, locus YLR221C, strain rsa3, active compounds read low", "value": 0.997}, {"measurement": "normalized growth", "setting": "S. cerevisiae deletion strains, locus YLR258W, strain gsy2, active compounds read low", "value": 1}, {"measurement": "normalized growth", "setting": "S. cerevisiae deletion strains, locus YLR262C, strain YPT6 (second series), active compounds read low", "value": "0.765 (active)"}, {"measurement": "normalized growth", "setting": "S. cerevisiae deletion strains, locus YLR262C, strain YPT6, active compounds read low", "value": 0.821}, {"measurement": "normalized growth", "setting": "S. cerevisiae deletion strains, locus YLR268W, strain sec22, active compounds read low", "value": 0.894}, {"measurement": "normalized growth", "setting": "S. cerevisiae deletion strains, locus YLR320W, strain mms22, active compounds read low", "value": 1.01}, {"measurement": "normalized growth", "setting": "S. cerevisiae deletion strains, locus YLR330W, strain CHS5, active compounds read low", "value": 0.994}, {"measurement": "normalized growth", "setting": "S. cerevisiae deletion strains, locus YLR342W, strain FKS1 (second series), active compounds read low", "value": 0.986}, {"measurement": "normalized growth", "setting": "S. cerevisiae deletion strains, locus YLR342W, strain FKS1, active compounds read low", "value": 0.934}, {"measurement": "normalized growth", "setting": "S. cerevisiae deletion strains, locus YLR357W, strain rsc2, active compounds read low", "value": 0.903}, {"measurement": "normalized growth", "setting": "S. cerevisiae deletion strains, locus YLR370C, strain arc18, active compounds read low", "value": 0.984}, {"measurement": "normalized growth", "setting": "S. cerevisiae deletion strains, locus YLR371W, strain rom2, active compounds read low", "value": 0.962}, {"measurement": "normalized growth", "setting": "S. cerevisiae deletion strains, locus YLR384C, strain iki3, active compounds read low", "value": 0.964}, {"measurement": "normalized growth", "setting": "S. cerevisiae deletion strains, locus YLR418C, strain cdc73, active compounds read low", "value": 0.902}, {"measurement": "normalized growth", "setting": "S. cerevisiae deletion strains, locus YML016C, strain PPZ1, active compounds read low", "value": 0.988}, {"measurement": "normalized growth", "setting": "S. cerevisiae deletion strains, locus YML032C, strain rad52, active compounds read low", "value": 0.938}, {"measurement": "normalized growth", "setting": "S. cerevisiae deletion strains, locus YML120C, strain ndi1, active compounds read low", "value": 0.971}, {"measurement": "normalized growth", "setting": "S. cerevisiae deletion strains, locus YML124C, strain tub3, active compounds read low", "value": 0.981}, {"measurement": "normalized growth", "setting": "S. cerevisiae deletion strains, locus YMR058W, strain fet3, active compounds read low", "value": 0.978}, {"measurement": "normalized growth", "setting": "S. cerevisiae deletion strains, locus YMR078C, strain ctf18, active compounds read low", "value": 0.963}, {"measurement": "normalized growth", "setting": "S. cerevisiae deletion strains, locus YMR125W, strain sto1, active compounds read low", "value": 0.979}, {"measurement": "normalized growth", "setting": "S. cerevisiae deletion strains, locus YMR129W, active compounds read low", "value": 0.987}, {"measurement": "normalized growth", "setting": "S. cerevisiae deletion strains, locus YMR205C, strain PFK2, active compounds read low", "value": 0.974}, {"measurement": "normalized growth", "setting": "S. cerevisiae deletion strains, locus YMR223W, strain ubp8, active compounds read low", "value": 0.974}, {"measurement": "normalized growth", "setting": "S. cerevisiae deletion strains, locus YMR231W, strain pep5, active compounds read low", "value": 0.972}, {"measurement": "normalized growth", "setting": "S. cerevisiae deletion strains, locus YMR263W, strain SAP30, active compounds read low", "value": 0.972}, {"measurement": "normalized growth", "setting": "S. cerevisiae deletion strains, locus YMR307W, strain GAS1, active compounds read low", "value": 0.939}, {"measurement": "normalized growth", "setting": "S. cerevisiae deletion strains, locus YNL067W, strain RPL9B, active compounds read low", "value": 0.957}, {"measurement": "normalized growth", "setting": "S. cerevisiae deletion strains, locus YNL071W, strain lat1, active compounds read low", "value": 0.951}, {"measurement": "normalized growth", "setting": "S. cerevisiae deletion strains, locus YNL128W, strain TEP1, active compounds read low", "value": 0.982}, {"measurement": "normalized growth", "setting": "S. cerevisiae deletion strains, locus YNL153C, strain GIM3, active compounds read low", "value": 0.985}, {"measurement": "normalized growth", "setting": "S. cerevisiae deletion strains, locus YNL183C, strain NPR1, active compounds read low", "value": "0.724 (active)"}, {"measurement": "normalized growth", "setting": "S. cerevisiae deletion strains, locus YNL209W, strain ssb2, active compounds read low", "value": 0.993}, {"measurement": "normalized growth", "setting": "S. cerevisiae deletion strains, locus YNL233W, strain BNI4, active compounds read low", "value": 0.97}, {"measurement": "normalized growth", "setting": "S. cerevisiae deletion strains, locus YNL248C, strain rpa49, active compounds read low", "value": 0.993}, {"measurement": "normalized growth", "setting": "S. cerevisiae deletion strains, locus YNL250W, strain rad50, active compounds read low", "value": 0.977}, {"measurement": "normalized growth", "setting": "S. cerevisiae deletion strains, locus YNL271C, strain bni1, active compounds read low", "value": "0.909 (active)"}, {"measurement": "normalized growth", "setting": "S. cerevisiae deletion strains, locus YNL298W, strain CLA4, active compounds read low", "value": "0.826 (active)"}, {"measurement": "normalized growth", "setting": "S. cerevisiae deletion strains, locus YNL307C, strain MCK1, active compounds read low", "value": 0.963}, {"measurement": "normalized growth", "setting": "S. cerevisiae deletion strains, locus YNL322C, strain KRE1 (second series), active compounds read low", "value": 0.97}, {"measurement": "normalized growth", "setting": "S. cerevisiae deletion strains, locus YNL322C, strain KRE1, active compounds read low", "value": 0.998}, {"measurement": "normalized growth", "setting": "S. cerevisiae deletion strains, locus YNR049C, strain mso1, active compounds read low", "value": 0.987}, {"measurement": "normalized growth", "setting": "S. cerevisiae deletion strains, locus YNR052C, strain pop2, active compounds read low", "value": 0.972}, {"measurement": "normalized growth", "setting": "S. cerevisiae deletion strains, locus YOL006C, strain TOP1, active compounds read low", "value": 0.889}, {"measurement": "normalized growth", "setting": "S. cerevisiae deletion strains, locus YOL012C, strain htz1", "value": 0.779}, {"measurement": "normalized growth", "setting": "S. cerevisiae deletion strains, locus YOL147C, strain pex11, active compounds read low", "value": 0.98}, {"measurement": "normalized growth", "setting": "S. cerevisiae deletion strains, locus YOR001W, strain rrp6, active compounds read low", "value": 0.955}, {"measurement": "normalized growth", "setting": "S. cerevisiae deletion strains, locus YOR061W, strain CKA2, active compounds read low", "value": 0.956}, {"measurement": "normalized growth", "setting": "S. cerevisiae deletion strains, locus YOR069W, strain VPS5, active compounds read low", "value": 0.987}, {"measurement": "normalized growth", "setting": "S. cerevisiae deletion strains, locus YOR070C, strain gyp1, active compounds read low", "value": 0.988}, {"measurement": "normalized growth", "setting": "S. cerevisiae deletion strains, locus YOR080W, strain dia2, active compounds read low", "value": 0.979}, {"measurement": "normalized growth", "setting": "S. cerevisiae deletion strains, locus YOR083W, strain WHI5, active compounds read low", "value": 0.953}, {"measurement": "normalized growth", "setting": "S. cerevisiae deletion strains, locus YOR106W, strain vam3, active compounds read low", "value": 0.935}, {"measurement": "normalized growth", "setting": "S. cerevisiae deletion strains, locus YOR136W, strain idh2, active compounds read low", "value": 0.968}, {"measurement": "normalized growth", "setting": "S. cerevisiae deletion strains, locus YOR144C, strain elg1, active compounds read low", "value": 0.972}, {"measurement": "normalized growth", "setting": "S. cerevisiae deletion strains, locus YOR184W, strain ser1, active compounds read low", "value": 0.905}, {"measurement": "normalized growth", "setting": "S. cerevisiae deletion strains, locus YOR231W, strain MKK1, active compounds read low", "value": "0.724 (active)"}, {"measurement": "normalized growth", "setting": "S. cerevisiae deletion strains, locus YOR265W, strain rbl2, active compounds read low", "value": 0.996}, {"measurement": "normalized growth", "setting": "S. cerevisiae deletion strains, locus YOR270C, strain vph1, active compounds read low", "value": 0.95}, {"measurement": "normalized growth", "setting": "S. cerevisiae deletion strains, locus YOR290C, strain snf2, active compounds read low", "value": 0.978}, {"measurement": "normalized growth", "setting": "S. cerevisiae deletion strains, locus YOR316C, strain cot1, active compounds read low", "value": 0.984}, {"measurement": "normalized growth", "setting": "S. cerevisiae deletion strains, locus YPL051W, strain arl3, active compounds read low", "value": 0.958}, {"measurement": "normalized growth", "setting": "S. cerevisiae deletion strains, locus YPL055C, strain LGE1, active compounds read low", "value": 0.973}, {"measurement": "normalized growth", "setting": "S. cerevisiae deletion strains, locus YPL078C, strain atp4, active compounds read low", "value": 0.941}, {"measurement": "normalized growth", "setting": "S. cerevisiae deletion strains, locus YPL106C, strain sse1, active compounds read low", "value": 1.06}, {"measurement": "normalized growth", "setting": "S. cerevisiae deletion strains, locus YPL240C, strain hsp82, active compounds read low", "value": 0.999}, {"measurement": "normalized growth", "setting": "S. cerevisiae deletion strains, locus YPL241C, strain CIN2, active compounds read low", "value": 0.996}, {"measurement": "normalized growth", "setting": "S. cerevisiae deletion strains, locus YPL256C, strain CLN2, active compounds read low", "value": "0.78 (active)"}, {"measurement": "normalized growth", "setting": "S. cerevisiae deletion strains, locus YPR119W, strain clb2, active compounds read low", "value": 0.972}, {"measurement": "normalized growth", "setting": "S. cerevisiae deletion strains, locus YPR141C, strain kar3, active compounds read low", "value": 1.01}, {"measurement": "normalized growth", "setting": "S. cerevisiae deletion strains, locus YPR163C, strain tif3, active compounds read low", "value": 0.967}, {"measurement": "normalized growth", "setting": "S. cerevisiae deletion strains, locus YPR167C, strain met16, active compounds read low", "value": 0.967}, {"measurement": "normalized growth", "setting": "S. cerevisiae deletion strains, strain wtn01, active compounds read low", "value": 0.932}, {"measurement": "normalized growth", "setting": "S. cerevisiae strains, strain wild type, active compounds read low", "value": 0.99}]}
